The text below walks through data of PubChem BioAssay AID651582 (Sanford-Burnham Center for Chemical Genomics, 2012).

Among all 230,000 compounds or so, about 1,500 (0.65%) were called active.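 How the source made its calls: active means pattern-corrected inhibition of lipid staining of at least 50% with the nuclear-stain viability signal not falling by more than 50%; inactive means the rest, inconclusive results apart.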 For the sample, actives were picked, then their nearest neighbours and some compounds at random.

As a reminder, the inhibition is the relative decrease from the control value, in per cent.

The nature of the experiment: inhibitors of triacylglycerol accumulation, primary screen, cell-based, uHTS, fluorescence, H9c2 (AID 651582).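 On inhibition: 0% = DMSO wells and 100% = triacsin C control wells.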 Conditions: H9c2 cells, Nile Red lipid (TAG) fluorescence, at 12.5 µM, cells loaded with 200 µM oleic acid; DAPI nuclei signal change (viability), lower = more cytotoxic: measured here: DAPI nuclei count viability; inhibition: stronger effect = higher value.
Regarding `CC(=O)c1cccc(-c2cnc3c(NC=O)cc(-c4cccc(C(=O)N(C)C)c4)cn23)c1`, the DAPI nuclei signal change (viability), lower = more cytotoxic is -7.72% and the inhibition was 11.7% (inactive).

On to `O=C(C[C@H]1C[C@H](C(=O)N2CCOCC2)[C@@]2(CCC3CCCC3)c3[nH]c4ccc(Cl)cc4c3CCN2C1=O)NCc1ccco1`, for which the DAPI nuclei signal change (viability), lower = more cytotoxic is 8.62% and the inhibition was 28.1% (inactive).

On to `COc1ccc2[nH]c3c(c2c1)CCN1C(=O)C(CC(=O)NCCCN(C)C)C[C@H](C(=O)N2CCOCC2)[C@@]31CCC1CCCC1` (stereo not given in full), for which the DAPI nuclei signal change (viability), lower = more cytotoxic was -19.4% and the inhibition was 31.2% (inactive).

`Cc1nn(C)cc1/C=N/NC(=O)c1sc2ccccc2c1Cl`: the DAPI nuclei signal change (viability), lower = more cytotoxic was 6.2% and the inhibition is -14.7% (inactive).

As to `O=c1c(Cl)c(NC2CC2)cnn1-c1ccccc1`, the DAPI nuclei signal change (viability), lower = more cytotoxic is -5.81% and the inhibition is -2.29% (inactive).

For `COc1ccc(OCC(=O)NNC(=O)c2ccc(-c3ccccc3)cc2)cc1`, the DAPI nuclei signal change (viability), lower = more cytotoxic is -4.12% and the inhibition was -6.97% (inactive).

As to `CCCn1c(N)c(C(=O)CSc2nnc3n2CCCCC3)c(=O)[nH]c1=O`, the DAPI nuclei signal change (viability), lower = more cytotoxic was 5.45% and the inhibition is -8.3% (inactive).

Take `O=C(Nc1nc(-c2ccncc2)cs1)C1COc2ccccc2O1` (stereo not given): the DAPI nuclei signal change (viability), lower = more cytotoxic was found to be -38.7% and the inhibition is 50.4% (active).

`CC1CCC2(CC1)NC(=O)N(CC(=O)c1ccc3c(c1)OCO3)C2=O` (stereo not given): the DAPI nuclei signal change (viability), lower = more cytotoxic worked out at 5.46% and the inhibition was -2.45% (inactive).

Turning to `N#Cc1ccc(Oc2ccc(C(F)(F)F)cc2NC(=O)c2ccc(F)cc2)cc1`, the DAPI nuclei signal change (viability), lower = more cytotoxic was 4.06% and the inhibition is -7.23% (inactive).

As to `COc1ccc(-c2cc(-c3ccc(N)cc3)nc(N)c2C#N)cc1OC`, the DAPI nuclei signal change (viability), lower = more cytotoxic was 172% and the inhibition is 21.5% (inactive).

Take `Cc1cccc(-n2ncc(Cl)c(Cl)c2=O)c1`: the DAPI nuclei signal change (viability), lower = more cytotoxic is -35.3% and the inhibition was 75.4% (active).

For the molecule `C=CCC[C@@H](Cc1ccc(F)cc1)C(=O)OC[C@H](Cc1c[nH]c2ccccc12)NC(=O)[C@@H](CC=C)CC(=O)N(CCO)Cc1ccccc1`, the DAPI nuclei signal change (viability), lower = more cytotoxic is -6.98% and the inhibition is 68% (active).

In the case of `Cc1cc(N2CCN(c3ccccc3)CC2)nc(N2CCOCC2)n1`, the DAPI nuclei signal change (viability), lower = more cytotoxic was -3.71% and the inhibition was 14.3% (inactive).

As to `COc1cccc(CNc2nc3cc(-c4csc5ccccc45)sc3c(=O)n2C)c1`, the DAPI nuclei signal change (viability), lower = more cytotoxic is 4.67% and the inhibition was 6.4% (inactive).
